Laboratory results as given in PubChem BioAssay (EPA / NIEHS).
Records with an inconclusive call do not appear. The source made the active and inactive calls. The calls were made as follows, unless noted: active = hit-call score of the fitted dose curve at least 0.9, where 1 is the maximum; inconclusive = response in the unintended direction; inactive = score below 0.9.

Assays:
[1] = target: zebrafish Thyroid Hormone Receptor alpha (TRa), thraa (gene 30670) (UniProt Q98867); experiment: ATG_zfTRa_XSP2: Attagene TRANS-FACTORIAL Multi-Species (XSP1) HepG2 Assay for zebrafish Thyroid Hormone Receptor alpha (TRa) (AID 2283832);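 also: actives raise zebrafish TRa-Gal4 reporter transcript above DMSO baseline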
Method in brief: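 HepG2 cells transiently transfected with multiplexed GAL4-UAS reporter units expressing chimeric NR-Gal4 proteins; 24 h after dosing, reporter mRNA measured by RT-PCR, FAM labelling, HpaI digestion and capillary electrophoresis; gain of signal versus DMSO baseline.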

[2] = test system: zebrafish Peroxisome Proliferator-activated Receptor gamma (PPARg), gene 557037; experiment: ATG_zfPPARg_XSP2: Attagene TRANS-FACTORIAL Multi-Species (XSP2) HepG2 Assay for zebrafish Peroxisome Proliferator-activated Receptor gamma (PPARg) (AID 2283833);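 also: actives increase reporter signal over DMSO so AC50 reflects activation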
Method in brief: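 HepG2 cells transiently transfected with multiplexed GAL4-UAS reporter units expressing chimeric NR-Gal4 receptors, dosed 24 h. Reporter mRNA quantified by RT-PCR, fluorescent labelling, HpaI digestion and capillary electrophoresis; gain of signal fitted against DMSO.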

[3] = test system: turtle Thyroid Hormone Receptor, alpha (TRa), gene 101949057; experiment: ATG_trTRa_XSP2: Attagene TRANS-FACTORIAL Multi-Species (XSP1) HepG2 Assay for turtle Thyroid Hormone Receptor, alpha (TRa) (AID 2283834);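 also: hits raise reporter mRNA over the DMSO baseline so AC50 marks activators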
Method in brief: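 HepG2 cells transiently transfected with GAL4-UAS reporter units for chimeric turtle TRa-Gal4; mRNA measured 24 h after dosing by RT-PCR and capillary electrophoresis fluorescence, gain of signal fitted against DMSO.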

[4] = ATG_M_61_XSP2: Attagene TRANS-FACTORIAL Multi-Species (XSP2) HepG2 Assay for M61 Transcription Factor (Internal Marker) (AID 2283835; active = hit-call score of the fitted dose curve at least 0.9, where 1 is the maximum; inactive = score below 0.9;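 also: reporter mRNA of an internal background marker read by RT-PCR and capillary electrophoresis; active means a rise in signal above the DMSO baseline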)
Method in brief: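 First, HepG2 cells are transfected with reporter units under GAL4-UAS control. Next, chemicals are applied for 24 h. Then total RNA is reverse-transcribed, amplified, fluorescently labelled and sized by capillary electrophoresis, with gain of signal scored against DMSO.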

[5] = target: zebrafish Thyroid Hormone Receptor beta (TRb), thrb (gene 30607) (UniProt Q9PVE4); experiment: ATG_zfTRb_XSP2: Attagene TRANS-FACTORIAL Multi-Species (XSP1) HepG2 Assay for zebrafish Thyroid Hormone Receptor beta (TRb) (AID 2283836)
Method in brief: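 HepG2 cells transiently transfected with multiplexed GAL4-UAS reporter units expressing chimeric NR-Gal4 proteins; read 24 h after dosing. Reporter mRNA quantified by RT-PCR, 6-FAM labelling, HpaI digest and capillary electrophoresis; gain of signal fitted relative to DMSO.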

[6] = ATG_XTT_Cytotoxicity_XSP2: Cytotoxicity Assessment in the Attagene TRANS-FACTORIAL Multi-Species (XSP2) HepG2 Assay (AID 2283837)
Method in brief: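 HepG2 cells, transiently transfected with multiple reporter constructs, exposed to chemical for 24 h. Cell number assessed with XTT fluorescence read-out; loss of signal fitted relative to DMSO.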

[7] = target: human Thyroid hormone Receptor alpha (TRa), THRA (gene 7067) (UniProt P10827); experiment: ATG_hTRa_XSP2: Attagene TRANS-FACTORIAL Multi-Species (XSP2) HepG2 Assay for human Thyroid hormone Receptor alpha (TRa) (AID 2283838)
Method in brief: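 HepG2 cells transiently transfected with multiplexed GAL4-UAS reporter units and exogenous NR-GAL4 chimeras; 24 h chemical exposure with 3 nM 6-alpha-fluorotestosterone and 1.5 nM norgestrel present. Reporter mRNA measured by RT-PCR, FAM labelling, HpaI digestion, capillary electrophoresis; gain-of-signal versus DMSO.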

[8] = target: frog Thyroid hormone Receptor alpha (TRa), thra-a (gene 397942) (UniProt P15204); experiment: ATG_frTRa_XSP2: Attagene TRANS-FACTORIAL Multi-Species (XSP2) HepG2 Assay for frog Thyroid hormone Receptor alpha (TRa) (AID 2283839)
Method in brief: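 HepG2 transiently transfected with multiplexed GAL4-UAS reporters driven by frog TRa-Gal4 chimeras; 24 h chemical exposure. Reporter mRNA quantified by RT-PCR, FAM labelling, HpaI digestion and capillary electrophoresis; gain of signal versus DMSO.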

[9] = target: human Thyroid hormone Receptor beta (TRb), THRB (gene 7068) (UniProt P10828); experiment: ATG_hTRb_XSP2: Attagene TRANS-FACTORIAL Multi-Species (XSP2) HepG2 Assay for human Thyroid hormone Receptor beta (TRb) (AID 2283840);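 also: actives raise reporter mRNA so potency reflects agonist-like gain of signal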
Method in brief: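 HepG2 transiently transfected with a multi-species panel including a human TRb–Gal4 chimera driving Gal4-UAS reporters; medium contained 3 nM 6-alpha-fluorotestosterone and 1.5 nM norgestrel. 24 h dosing; RT-PCR/capillary electrophoresis readout; positive-direction fit vs DMSO.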

[10] = test system: Sodium/Iodide Symporter (NIS), SLC5A5 (gene 6528); experiment: CPHEA_Stoker_NIS_Inhibition_RAIU: CPHEA's Radioactive Iodide Uptake (RAIU) Assay for Sodium/Iodide Symporter (NIS) Inhibition, Stoker and Laws Labs (AID 2283841)
Method in brief: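 HEK293T cells stably expressing human NIS (hNIS-HEK293T-EPA) were exposed to test chemicals at 0.001–100uM (0.5% final DMSO) with 125I at a final 329pM in HBSS/10mM HEPES pH 7.4. After 2 hours at room temperature and ice-cold washes, intracellular 125I was counted as CPM and normalized to DMSO wells.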

[11] = CPHEA_Stoker_NIS_Cytotoxicity: Cytotoxicity Assessment for CPHEA's Radioactive Iodide Uptake (RAIU) Assay for Sodium/Iodide Symporter (NIS) Inhibition, Stoker and Laws Labs (AID 2283897);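 as to AC50: active means loss of ATP signal versus DMSO meaning cytotoxicity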
Method in brief: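 hNIS-HEK293T-EPA human kidney cells were exposed for 2 hours at room temperature to test chemicals (0.001–100uM, 0.5% final DMSO) in HEPES-buffered HBSS, pH 7.4. Viability was read as ATP content by luciferase bioluminescence, loss of signal versus DMSO.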

PGR (gene 5241) [12] = target: PGR (gene 5241) (UniProt P06401); experiment: TOX21_PR_BLA_Followup_Antagonist_ratio: Tox21 HEK293 Progesterone Receptor (PR) Antagonism Beta-lactamase Follow-Up Assay, Ratio (AID 2283934)
Method in brief: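 PR-UAS-bla HEK293T cells in medium with 2% charcoal-stripped FBS were treated with compounds plus 1 nM (final) promegestone (R5020) for 16 hr at 37C. LiveBLAzer B/G FRET substrate was then added for 2 h at room temperature; signal is cleaved/uncleaved substrate ratio versus DMSO.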

[13] = TOX21_PR_BLA_Followup_Agonist_viability: Viability Assessment in the Tox21 HEK293 Progesterone Receptor (PR) Agonism Beta-lactamase Follow-Up Assay (AID 2283935);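 also: signal loss means lower viability so actives are cytotoxic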
Method in brief: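 PR-UAS-bla HEK293T cells in 2% charcoal-stripped FBS medium, compound added after 6 hr plating, 16 hr at 37C/5% CO2. After bla FRET read, CellTiter-Glo added; luminescence read after 30 min at room temperature; signal loss marks cytotoxicity.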

[14] = TOX21_PR_BLA_Followup_Antagonist_viability: Viability Assessment in the Tox21 HEK293 Progesterone Receptor (PR) Antagonism Beta-lactamase Follow-Up Assay (AID 2283936);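 also: hits lower the luminescence signal meaning cytotoxicity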
Method in brief: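 PR-UAS-bla HEK293T cells (3,000/well, 2% charcoal-stripped FBS) given compound plus R5020 agonist, 16 h at 37C. CellTiter-Glo added after bla read, 30 min at room temperature; luminescence loss indicates cytotoxicity.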

PGR (gene 5241) [15] = target: PGR (gene 5241) (UniProt P06401); experiment: TOX21_PR_LUC_Followup_Antagonist: Tox21 HEK293 Progesterone Receptor (PR) Antagonism Luciferase Follow-Up Assay (AID 2283938);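 also: curve fitted upward as signal gain over DMSO baseline despite antagonist label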
Method in brief: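 HEK293-PR-A-luc cells, 3,000/well, preincubated 5 h at 37C before compound addition in DMSO; 16 h compound exposure at 37C. ONE-Glo luciferase luminescence read after 30 min at room temperature, fitted relative to DMSO baseline.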

[16] = TOX21_PR_LUC_Followup_Antagonist_viability: Viability Assessment in the Tox21 HEK293 Progesterone Receptor (PR) Antagonism Luciferase Follow-Up Assay (AID 2283940)
Method in brief: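 HEK293-PR-A-luc cells, precultured 5 days in assay medium with 10% charcoal-stripped FBS, were seeded at 3,000 cells/well, treated with compounds in DMSO for 16 h at 37C, and viability was read as cellular ATP by CellTiter-Glo luminescence.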

[17] = TOX21_PR_LUC_Followup_Agonist_viability: Viability Assessment in the Tox21 HEK293 Progesterone Receptor (PR) Agonism Luciferase Follow-Up Assay (AID 2283941);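 also: loss of signal means cytotoxicity so actives lower viability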
Method in brief: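 HEK293-PR-A-luc cells, pre-cultured 5 days in 10% charcoal-stripped FBS, were seeded at 3,000 cells/well, rested 5 h at 37C, then given compound in DMSO for 16 h at 37C. Cellular ATP was read by CellTiter-Glo luminescence; signal loss indicates cytotoxicity.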

[18] = target: Thyroid hormone receptor alpha (Rattus norvegicus) + Thyroid hormone receptor beta (Rattus norvegicus) (UniProt P18113+P63059); experiment: TOX21_TR_LUC_GH3_Agonist_Followup: Tox21 GH3 Thyroid Hormone Receptor Agonism Luciferase Follow-Up Assay (AID 2283939)
Method in brief: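 Rat GH3 cells (1,500/well) in serum-free assay medium, treated with 15-point series, 92 uM to 5 nM final, for 24 h at 37C. Luciferase via ONE-Glo luminescence; gain of signal fitted against DMSO, T3 positive control.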

PGR (gene 5241) [19] = target: PGR (gene 5241) (UniProt P06401); experiment: TOX21_PR_BLA_Followup_Agonist_ratio: Tox21 HEK293 Progesterone Receptor (PR) Agonism Beta-lactamase Follow-Up Assay, Ratio (AID 2283933)
Method in brief: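 PR-UAS-bla HEK293T cells (GAL4-UAS beta-lactamase reporter) in medium with 2% charcoal-stripped FBS received compounds after 6 hr at 37C, then incubated 16 hr. LiveBLAzer FRET substrate added, 2 hr room temperature; cleaved/uncleaved (ch2/ch1) ratio fitted upward versus DMSO.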

PGR (gene 5241) [20] = target: PGR (gene 5241) (UniProt P06401); experiment: TOX21_PR_LUC_Followup_Agonist: Tox21 HEK293 Progesterone Receptor (PR) Agonism Luciferase Follow-Up Assay (AID 2283937; active = hit-call score of the fitted dose curve at least 0.9, where 1 is the maximum; inactive = score below 0.9)
Method in brief: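 HEK293-PR-A-luc cells, pre-cultured 5 days in medium with 10% charcoal-stripped FBS, were seeded at 3,000 cells/well, rested 5 h at 37C, then exposed to compounds 16 h at 37C; luciferase read by ONE-Glo luminescence after 30 min.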

Measured: AC50

Sequence of PGR (gene 5241) (P06401 whole entry, looked up, the tested form may be a part): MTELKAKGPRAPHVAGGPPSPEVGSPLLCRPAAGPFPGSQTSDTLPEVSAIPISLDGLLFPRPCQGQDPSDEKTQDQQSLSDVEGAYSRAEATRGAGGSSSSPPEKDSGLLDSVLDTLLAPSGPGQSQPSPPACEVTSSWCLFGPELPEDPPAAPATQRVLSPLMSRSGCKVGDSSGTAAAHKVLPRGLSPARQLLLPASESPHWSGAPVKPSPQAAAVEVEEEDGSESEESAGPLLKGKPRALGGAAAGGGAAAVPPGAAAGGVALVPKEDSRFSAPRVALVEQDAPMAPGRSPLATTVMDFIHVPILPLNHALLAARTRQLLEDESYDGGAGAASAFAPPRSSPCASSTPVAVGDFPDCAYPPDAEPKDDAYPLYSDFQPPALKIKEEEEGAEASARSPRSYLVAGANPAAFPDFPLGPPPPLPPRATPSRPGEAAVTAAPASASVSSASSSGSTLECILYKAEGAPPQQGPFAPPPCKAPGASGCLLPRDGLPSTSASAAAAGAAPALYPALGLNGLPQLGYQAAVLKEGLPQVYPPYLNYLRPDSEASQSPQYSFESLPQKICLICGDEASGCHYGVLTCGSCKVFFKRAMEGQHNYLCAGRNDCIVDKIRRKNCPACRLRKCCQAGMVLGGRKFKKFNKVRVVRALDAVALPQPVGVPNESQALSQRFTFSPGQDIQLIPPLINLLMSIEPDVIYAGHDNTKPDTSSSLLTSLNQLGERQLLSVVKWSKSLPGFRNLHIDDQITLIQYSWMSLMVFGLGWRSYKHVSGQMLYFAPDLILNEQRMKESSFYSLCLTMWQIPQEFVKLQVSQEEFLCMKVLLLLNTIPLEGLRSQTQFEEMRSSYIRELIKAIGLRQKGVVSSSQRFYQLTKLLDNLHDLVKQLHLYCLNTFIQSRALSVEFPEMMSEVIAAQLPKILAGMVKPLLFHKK
Sequence of frog Thyroid hormone Receptor alpha (TRa), thra-a (gene 397942) (P15204 whole entry, looked up, the tested form may be a part): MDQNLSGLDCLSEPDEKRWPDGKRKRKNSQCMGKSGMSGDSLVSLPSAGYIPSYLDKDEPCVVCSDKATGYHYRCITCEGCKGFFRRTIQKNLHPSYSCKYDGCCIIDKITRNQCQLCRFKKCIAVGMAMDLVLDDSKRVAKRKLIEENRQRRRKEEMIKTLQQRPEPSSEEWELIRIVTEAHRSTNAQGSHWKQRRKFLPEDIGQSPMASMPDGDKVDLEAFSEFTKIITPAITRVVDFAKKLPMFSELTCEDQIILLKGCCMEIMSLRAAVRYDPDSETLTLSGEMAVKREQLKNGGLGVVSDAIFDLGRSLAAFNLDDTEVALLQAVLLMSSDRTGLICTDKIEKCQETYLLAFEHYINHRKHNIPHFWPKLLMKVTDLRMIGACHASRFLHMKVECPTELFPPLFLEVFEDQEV
Sequence of zebrafish Thyroid Hormone Receptor alpha (TRa), thraa (gene 30670) (Q98867 whole entry, looked up, the tested form may be a part): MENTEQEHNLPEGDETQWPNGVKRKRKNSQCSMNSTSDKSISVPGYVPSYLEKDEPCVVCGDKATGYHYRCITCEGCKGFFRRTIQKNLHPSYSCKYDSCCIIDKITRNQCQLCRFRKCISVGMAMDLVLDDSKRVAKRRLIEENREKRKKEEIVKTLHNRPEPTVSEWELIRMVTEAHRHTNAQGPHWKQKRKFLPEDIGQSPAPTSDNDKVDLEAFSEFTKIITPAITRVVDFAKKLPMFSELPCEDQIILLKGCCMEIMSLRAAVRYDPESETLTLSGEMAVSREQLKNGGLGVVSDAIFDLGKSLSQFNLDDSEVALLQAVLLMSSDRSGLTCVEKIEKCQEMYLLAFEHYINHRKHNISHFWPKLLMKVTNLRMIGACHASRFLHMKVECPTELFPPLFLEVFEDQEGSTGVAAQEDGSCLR
Sequence of human Thyroid hormone Receptor alpha (TRa), THRA (gene 7067) (P10827 whole entry, looked up, the tested form may be a part): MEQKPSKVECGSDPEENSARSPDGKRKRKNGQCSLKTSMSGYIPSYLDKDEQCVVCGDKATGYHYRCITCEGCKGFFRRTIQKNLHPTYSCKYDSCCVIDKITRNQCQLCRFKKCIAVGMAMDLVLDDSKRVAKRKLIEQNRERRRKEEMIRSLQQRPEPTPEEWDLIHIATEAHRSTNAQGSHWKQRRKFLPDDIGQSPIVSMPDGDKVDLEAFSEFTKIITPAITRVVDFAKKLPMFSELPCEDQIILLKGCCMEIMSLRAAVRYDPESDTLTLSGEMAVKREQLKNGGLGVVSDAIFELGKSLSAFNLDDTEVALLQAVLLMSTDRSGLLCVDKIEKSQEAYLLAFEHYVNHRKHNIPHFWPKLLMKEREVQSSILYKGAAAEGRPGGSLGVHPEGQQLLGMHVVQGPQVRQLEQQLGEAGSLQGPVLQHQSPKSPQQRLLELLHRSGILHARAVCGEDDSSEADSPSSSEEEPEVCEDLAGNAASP
Sequence of zebrafish Thyroid Hormone Receptor beta (TRb), thrb (gene 30607) (Q9PVE4 whole entry, looked up, the tested form may be a part): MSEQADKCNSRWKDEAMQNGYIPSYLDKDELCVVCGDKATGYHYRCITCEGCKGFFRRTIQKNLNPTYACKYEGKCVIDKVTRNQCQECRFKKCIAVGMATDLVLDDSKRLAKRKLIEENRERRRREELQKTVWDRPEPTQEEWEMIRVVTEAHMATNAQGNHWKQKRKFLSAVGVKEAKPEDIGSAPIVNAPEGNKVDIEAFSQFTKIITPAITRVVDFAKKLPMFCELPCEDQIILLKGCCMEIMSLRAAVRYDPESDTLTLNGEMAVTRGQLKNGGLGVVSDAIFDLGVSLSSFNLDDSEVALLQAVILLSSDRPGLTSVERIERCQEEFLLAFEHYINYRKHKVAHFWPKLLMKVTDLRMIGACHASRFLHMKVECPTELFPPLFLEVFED
Sequence of human Thyroid hormone Receptor beta (TRb), THRB (gene 7068) (P10828 whole entry, looked up, the tested form may be a part): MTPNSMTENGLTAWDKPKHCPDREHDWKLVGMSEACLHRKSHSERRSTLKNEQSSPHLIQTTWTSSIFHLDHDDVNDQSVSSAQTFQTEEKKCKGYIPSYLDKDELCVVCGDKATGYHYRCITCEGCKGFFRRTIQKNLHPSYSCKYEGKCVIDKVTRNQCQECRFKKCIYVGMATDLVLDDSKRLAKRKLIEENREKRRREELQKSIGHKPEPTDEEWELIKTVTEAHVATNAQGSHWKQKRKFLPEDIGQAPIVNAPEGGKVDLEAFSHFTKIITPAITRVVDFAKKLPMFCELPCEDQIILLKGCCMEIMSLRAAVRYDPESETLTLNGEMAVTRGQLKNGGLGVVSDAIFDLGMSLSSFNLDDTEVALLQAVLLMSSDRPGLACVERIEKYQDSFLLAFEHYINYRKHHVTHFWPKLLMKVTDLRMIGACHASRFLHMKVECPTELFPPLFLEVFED
Sequence of Thyroid hormone receptor alpha (Rattus norvegicus) + Thyroid hormone receptor beta (Rattus norvegicus) (P63059 whole entry, looked up): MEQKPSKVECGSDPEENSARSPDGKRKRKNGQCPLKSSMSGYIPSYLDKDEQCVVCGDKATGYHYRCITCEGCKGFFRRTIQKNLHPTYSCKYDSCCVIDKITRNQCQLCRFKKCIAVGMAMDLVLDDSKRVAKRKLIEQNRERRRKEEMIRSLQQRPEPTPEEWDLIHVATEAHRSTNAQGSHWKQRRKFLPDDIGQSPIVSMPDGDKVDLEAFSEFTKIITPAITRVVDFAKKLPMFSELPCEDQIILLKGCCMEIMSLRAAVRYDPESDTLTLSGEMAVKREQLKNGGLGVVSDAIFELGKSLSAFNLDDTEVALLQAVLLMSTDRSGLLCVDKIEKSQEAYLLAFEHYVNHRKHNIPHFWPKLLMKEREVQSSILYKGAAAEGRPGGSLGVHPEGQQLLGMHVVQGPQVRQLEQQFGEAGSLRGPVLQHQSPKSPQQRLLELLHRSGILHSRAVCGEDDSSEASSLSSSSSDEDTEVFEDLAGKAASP
Sequence of Thyroid hormone receptor alpha (Rattus norvegicus) + Thyroid hormone receptor beta (Rattus norvegicus) (P18113 whole entry, looked up): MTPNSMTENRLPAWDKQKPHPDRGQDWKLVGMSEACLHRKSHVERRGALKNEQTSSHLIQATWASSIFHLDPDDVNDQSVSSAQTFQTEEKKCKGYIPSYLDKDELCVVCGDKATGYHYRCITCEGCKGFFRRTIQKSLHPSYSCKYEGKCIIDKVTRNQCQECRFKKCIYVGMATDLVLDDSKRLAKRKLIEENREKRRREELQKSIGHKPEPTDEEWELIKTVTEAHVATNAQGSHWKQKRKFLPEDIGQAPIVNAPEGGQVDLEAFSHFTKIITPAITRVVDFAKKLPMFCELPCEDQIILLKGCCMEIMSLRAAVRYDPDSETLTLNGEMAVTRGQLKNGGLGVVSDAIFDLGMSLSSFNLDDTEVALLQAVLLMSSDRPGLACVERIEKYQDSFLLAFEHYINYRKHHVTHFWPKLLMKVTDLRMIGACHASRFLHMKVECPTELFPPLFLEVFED

COC(=O)c1c(C)cc(O)c(C)c1O
inactive: [1] | [2] | [3] | [4] | [5] | [6] | [7] | [8] | [9]

CCCCCCCCCCOS(=O)(=O)O
active: [10] 8.08 µM
inactive: [11]

CCN(CCC#N)c1ccc(N=Nc2c(Cl)cc([N+](=O)[O-])cc2Cl)cc1
inactive: [10] | [11]

COc1ccc(C(Cl)=C(c2ccc(OC)cc2)c2ccc(OC)cc2)cc1
active: PGR (gene 5241) [12] 8.27 µM | PGR (gene 5241) [15] 8.88 µM
inactive: [13] | [14] | [16] | [17]

Nc1ccc(-c2ccc(F)cc2)cc1
inactive: [13] | [14] | PGR (gene 5241) [15] | [16] | [17]
active: PGR (gene 5241) [12] 24.6 µM

Cc1ccc(C(C)c2ccc(C)c(C)c2)cc1C
inactive: PGR (gene 5241) [12] | [13] | [14] | PGR (gene 5241) [15] | [16] | [17]

C[C@]12C=CC(=O)C=C1CC[C@@H]1[C@@H]2[C@@H](O)C[C@@]2(C)[C@H]1CC[C@]2(O)C(=O)CO
inactive: PGR (gene 5241) [12] | [13] | [14] | [16] | [17]

CC(C)(C)c1ccc(OC(=O)c2ccccc2O)cc1
inactive: [10] | [11]

NC(CO)(CO)CO
inactive: [10] | [11]
active: [18] 10.6 µM

Oc1ccc(Cl)cc1Cc1cc(Cl)ccc1O
active: [10] 9.92 µM | [11] 50 µM

CC(C)(c1cc(Br)c(OCCO)c(Br)c1)c1cc(Br)c(OCCO)c(Br)c1
active: PGR (gene 5241) [12] 13.4 µM | [13] 32.2 µM | [14] 54 µM | PGR (gene 5241) [15] 12.8 µM
inactive: PGR (gene 5241) [19] | PGR (gene 5241) [20] | [16] | [17]

O=c1cc(-c2ccccc2)oc2ccccc12
inactive: [10] | [11]
